Results taken from PubChem BioAssay AID2685 (National Center for Advancing Translational Sciences (NCATS), 2010).
Screen size: about 320,000 compounds; about 2,100 (0.66%) were called active. Inconclusive results (about 53%) are left out. Calls follow the shape of the dose curve; as a rule, active = well fitted inhibition curve with a large enough effect in the signal ratio, with a control signal flat (not every such curve was filed as active); inconclusive = small, poorly fitted or top-dose-only effect, or effect the other way, or a change in a side signal; inactive = flat fitted curve, though single readings scatter; the % refers to the signal ratio. What follows is part of a selection rich in actives, with near analogues and random picks from the rest.

Assay: qHTS Assay for Lipid Storage Modulators in Drosophila S3 Cells;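 as to cell number change: cells counted by Cell Tracker Red CMTPX staining in the red channel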; as to lipid storage change, negative = inhibition: % is scaled to controls: 0 for no effect and ±100 for the full control effect
Conditions: BODIPY lipid droplet fluorescence, 18-24 h, cells fed with added oleic acid; cell number change: measured here: cell count max response; series mostly up to 46.1 µM; lipid storage change, negative = inhibition: at the top concentration
Summary of the method: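 Drosophila S3 cells got compounds at several concentrations plus oleic acid (400 uM solution). Laser-scanning cytometry with 488 nm excitation read lipid droplets at 500-530 nm and cells at 575-640 nm. Percent activity was relative to 20 uM Triacsin C.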
Potency is read from the fitted curve at half-maximal effect.

SMILES | lipid storage change, negative = inhibition | cell number change [%] | Potency | outcome
COc1cc(C(=O)Nc2ccc3c(c2)C(=O)N(CCC(=O)O)C3=O)cc(OC)c1OC | 3.95% (inactive) | 1.68 |  | 
Cc1ccsc1C(=O)Nc1ccc(C(=O)O)cc1 |  |  |  | inactive
COc1cccc(-c2noc(CCCC(=O)N3CCOCC3)n2)c1 | -11.5% (inactive) | -4.07 |  | 
Cc1ccc(/C=N/NC(=O)c2csc3c2CCCC3)cc1 |  | -23.6 | 16.4 µM (active) | 
Cc1nc(=O)c(-c2ccccc2)c(C)n1-c1ccc(O)cc1 | -123% (inactive) | 0.899 |  | 
COc1ccc(C(=O)Nc2ccccc2N2CCN(C(=O)c3ccccc3)CC2)cc1Br |  | -6.04 | 14.6 µM (active) | 
CN1/C(=C\C(=O)c2cccs2)Sc2ccccc21 | 24.2% (inactive) | 18.5 |  | 
O=C(Nc1cccc(C(F)(F)F)c1)Oc1ccc(Cl)c2cccnc12 |  | -22.5 | 8.2 µM (active) | 
O=C(NCc1ccccc1Cl)C1CCC(=O)N(CCCN2CCCC2=O)C1 (stereo not given) | -1.29% (inactive) | -14.7 |  | 
Cc1cc(C(=O)CN2C(=O)C(=O)N(C3CCCC3)C2=O)c(C)n1CCc1ccc(F)cc1 |  | -15.3 | 20.6 µM (active) | 
O=C(NNC(=O)c1ccc2ccccc2c1O)Nc1ccc(F)cc1 | -1.42% (inactive) | 22.7 |  | 
CCN(CC)CCn1c(=N)n(CCOc2ccccc2)c2ccccc21 |  | -6.28 |  | inactive
CCOC(=O)c1c(C)[nH]c(C=C2C(=O)CCCC2=O)c1O | -2.52% (inactive) | -4.56 |  | 
O=C(Nc1nc2c(F)cc(F)cc2s1)c1ccc([N+](=O)[O-])o1 |  | -16.4 | 5.8 µM (active) | 
CC(=O)c1nnn(-c2ccccc2C#N)c1C | -0.571% (inactive) | 25.6 |  | 
COc1cccc(C2/C(=C(/O)c3ccncc3)C(=O)C(=O)N2CCCN(C)C)c1 (stereo not given) |  | 2.93 | 6.51 µM (active) | 
Cc1cc(C(=O)NC2CCC(C)CC2)c(C)o1 (stereo not given) | -14.9% (inactive) | -8.31 |  | 
c1ccc(CN2CCC(N3CCC(N4CCCCCC4)CC3)CC2)cc1 |  | -20.6 | 0.82 µM (active) | 
Cc1cccc(C)c1NC(=O)C(C)N1CCCC1 (stereo not given) |  | 0.595 |  | inactive
COc1ccc(NS(=O)(=O)c2ccc(N3CC(O)=C(c4ccccc4)C3=N)cc2)cc1 | 12.1% (inactive) | 18.3 |  | 
O=C(O)CCN=CC1=C(O)CC(c2ccccc2)CC1=O (stereo not given) |  | 15.8 | 1.03 µM (active) | 
CC12CN(C(=O)c3ccc(Cl)cc3)C3(C#N)CC1CCC23C (stereo not given) |  |  |  | inactive
O=S(=O)(c1ccc(F)cc1)N1CCCN(Cc2c(F)cccc2F)CC1 |  |  |  | inactive
COc1ccc(OC)c(NS(=O)(=O)c2ccc(Cl)nc2)c1 | -10.3% (inactive) | 7.58 |  | 

SMILES | lipid storage change, negative = inhibition | cell number change [%] | Potency | outcome
Cn1c(=O)c2c(SCC(=O)N3CCOCC3)nc(-c3ccccc3Cl)nc2n(C)c1=O |  | -19.8 |  | inactive
N#Cc1ccc(-c2csc(-c3ccno3)n2)cc1 | 7.03% (inactive) | 9.9 |  | 
CCC(C)NC(=O)CC(NS(=O)(=O)c1ccc(NC(C)=O)cc1)C(C)C (stereo not given) | 2.51% (inactive) | 10.4 |  | 
O=C1OCc2cc(-n3cccc3)ccc21 | 6.05% (inactive) | -1.52 |  | 
CCCCOC(=O)c1ccc(NC(=O)C(CCS(C)(=O)=O)NC(C)=O)cc1 (stereo not given) | -3.02% (inactive) | 13 |  | 
CN(CC1CCCO1)S(=O)(=O)c1ccc(C(=O)Nc2ccc([N+](=O)[O-])cc2)cc1 (stereo not given) |  | -17.5 | 12.6 µM (active) | 
CCOc1ccccc1-n1c(SCC(=O)N2CCOCC2)nnc1-c1ccccn1 |  | 1.75 |  | inactive
O=C1NCC(COCc2ccco2)O1 (stereo not given) |  | 0.961 | 16.4 µM (active) | 
COc1ccc(NC(=O)[C@@H](NC(=O)c2ccccc2)C(C)C)cc1S(=O)(=O)N1CCCCC1 | -1.46% (inactive) | -2.25 |  | 
CCCCCn1c(CN2CCN(Cc3ccccc3)CC2)nc2c1c(=O)[nH]c(=O)n2C |  | -7.44 |  | inactive
Cc1csc(NC(=O)CCC(=O)N(CC(=O)NC2CCCC2)Cc2ccco2)n1 | 8.55% (inactive) | 5.63 |  | 
O=C(NCS(=O)(=O)c1ccccc1)c1ccccc1 |  | 0.335 | 23.1 µM (active) | 
CCCCn1c(=O)[nH]c(=O)c2c1nc(-c1cccc(OC)c1)n2C | -6.52% (inactive) | -6.05 |  | 
Nc1c(C(=O)NCCc2ccccc2)nnn1Cc1ccc(Br)cc1F |  | 2.88 |  | inactive
COc1ccc(N(C)S(=O)(=O)c2cccc(C(=O)Nc3nnc(C4CC4)s3)c2)cc1 | -3.22% (inactive) |  |  | 
CCOC(=O)c1cc2sc(C)cc2n1CC(=O)NCCc1ccccc1 | -3.61% (inactive) | 5.86 |  | 
CCN1CCN(c2ccc([N+](=O)[O-])c(Sc3nc4ccccc4[nH]3)c2)CC1 | -3.58% (inactive) | -7.24 |  | 
O=C(/C=C/c1cccc(Cl)c1)NCCc1ccccc1 | 8.05% (inactive) | 4.34 |  | 
CCCNC(=O)Nc1cccc(NC(C)=O)c1 |  | -9.94 |  | inactive
COC(=O)c1oc(-c2ccc(Cl)cc2)nc1C | -2.09% (inactive) | -10.5 |  | 
CC(=O)Nc1cccc(NC(=O)c2cccc(OCc3ccccc3)c2)c1 | 8.52% (inactive) | -0.179 |  | 
CCc1ccc(NC(=O)CN2C(=O)CSC2=O)cc1 |  | -0.41 |  | inactive
COc1ccc(CNC(=O)CN(Cc2ccc(Cl)cc2)S(C)(=O)=O)cc1 | 6.59% (inactive) | 15.2 |  | 
